Source: PubChem BioAssay
697 NFkB inh: inhibitors of the PMA/ionomycin-induced NF-kB reporter in 697 B cells; 697 B-cell NF-kB luciferase reporter, 16 h; inhibition, % at 4 µM; hit rate 0.33% among 330,000; AID 435022; in the data active means inhibition above about 35%
Jurkat NFkB inh: lowers PMA/ionomycin-induced NF-kB signal in Jurkat cells. PMA/ionomycin-induced NF-kB luciferase reporter, luminescence. AID 435003. inhibition, % at 4 µM. hit rate 0.53% among 330,000; in the data active means inhibition above about 50%
Gli-Sufu antag: blocks Gli-Sufu signaling in a luciferase reporter. Sufu-KO-LIGHT fibroblasts, Gli luciferase reporter luminescence. inhibition, % at 5 µM. hit rate 0.74% among 340,000. AID 588413;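 active means inhibition above about 55%, limit read from the data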;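 further: 0% = DMSO-treated cells and 100% = wells with medium but no cells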
SMARCA2 act: SMARCA2 function activation, primary screen | MG213 cells, MMTV-luciferase reporter, dexamethasone, overnight | activation, % at 9.1 µM | AID 652017 | hit rate 1% among 370,000; in the data active means activation above about 7.8%;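 further: 0% = vehicle wells and 100% = reference activator wells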
esBAF inh: SWI/SNF esBAF complex inhibition; hit rate 2% among 350,000; reporter increase, % at 12.5 µM; mouse ES cells, Bmi1-luciferase knock-in reporter, 24 h; 100% = twice the neutral-well signal; in the data active means activation above about 40%;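 further: 0% = median of the plate's neutral control wells and 100% = double that signal; a rise in the Bmi1 reporter signal indicates esBAF inhibition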
Gli-Sufu confirm: confirmation of Gli-SUFU pathway antagonists; shares compounds with Gli-Sufu antag; Sufu-KO-LIGHT cells, Gli luciferase reporter, luminescence; inhibition, % at 5 µM; hit rate 40% among 2,500;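 active means mean inhibition at 5 µM reaching about 45%, limit read from the data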;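 further: plate controls were DMSO-treated cells for no effect and wells lacking cells for full effect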
SufuKO cytotox: counter-screen for Gli-SUFU antagonists: cytotoxicity. shares compounds with Gli-Sufu antag. Sufu-KO-LIGHT cells cytotoxicity, ATP luminescence. cytotoxicity, % at 5 µM. hit rate 32% among 2,500;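 active means mean cytotoxicity at 5 µM above about 25%, limit read from the data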;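 further: cells exposed to compound overnight for roughly 16 to 18 hours; plate controls were DMSO wells with cells for no effect and medium without cells for full effect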
Wnt3a counter: Wnt3a reporter inhibition counter-screen. shares compounds with Gli-Sufu antag. Wnt-LIGHT cells, Wnt3a-driven luciferase reporter, luminescence. inhibition, % at 6.25 µM. hit rate 20% among 2,500. AID 651995;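 active means mean inhibition above about 25%, limit read from the data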
* marks the source's active call; other numbers are inactive results; / = no result shown. Compounds with a hit are over-represented: about 3.3% of the library has one in this group of screens.

SMILES | 697 NFkB inh | Jurkat NFkB inh | Gli-Sufu antag | SMARCA2 act | esBAF inh | Gli-Sufu confirm | SufuKO cytotox | Wnt3a counter
O=C(Nc1ccc(Br)cc1)c1ccc(F)c(S(=O)(=O)NCc2cccs2)c1 | -15.5 | 33.8 | 51.3 | -6.4 | / | 51.9* | 43.4* | 0.6
CC(C)NS(=O)(=O)c1ccc2c(c1)oc(=O)n2C | -2.5 | -1.3 | 57.2* | -1.9 | 3.9 | 10.4 | 2.3 | -10.4
CCCN1[C@@H]2c3ccc(-c4ccc(C(=O)N(C)C)cc4)c(=O)n3C[C@@H]2[C@@H](CO)[C@@H]1C(=O)NCCOC | / | / | / | / | -1.7 | / | / | /
C[C@H](CO)N1C[C@H](C)[C@H](CN(C)C(=O)Nc2ccccc2)Oc2ccc(NC(=O)CCC(F)(F)F)cc2CC1=O | / | / | / | / | -0.4 | / | / | /
CCNC(=O)Nc1ccc2c(c1)C(=O)N(C)[C@@H]1CC[C@H](CC(=O)NCc3cccc(F)c3)O[C@@H]1CO2 | / | / | / | / | 4.8 | / | / | /
COc1cnn(-c2cccc(C)c2)c(=O)c1Cl | 13.4 | -2.1 | 50.6 | 1.6 | 15.5 | 23.0 | 2.8 | -32.0
O=c1c2ccccc2cnn1-c1ccc(Br)cc1 | -167.2 | -126.7 | -1.7 | 5.0 | / | / | / | /
CN1C=CC=C/C1=C1/N=C(c2ccccc2)OC1=O | 3.0 | -1.8 | 0.3 | 7.0 | -1.7 | / | / | /
CC(=O)c1ccc(NC(=S)N2CCN(C(=S)Nc3ccc(C(C)=O)cc3)C(C)C2)cc1 (stereo not given) | 4.0 | 5.6 | 58.0* | -3.4 | / | 9.1 | 31.4* | -9.9
c1ccc(-c2c[n+]3c(n2-c2ccccc2)SCC3)cc1 | -37.6 | 10.7 | 59.4* | -7.2 | / | 57.8* | 16.7 | 13.5
CO[C@@H](CN(C)C(=O)c1ccccc1F)[C@@H](C)CN([C@H](C)CO)S(=O)(=O)c1ccc(C)cc1 | / | / | / | / | -2.4 | / | / | /
C[C@H]1CN([C@@H](C)CO)C(=O)c2cc(NC(=O)CCCN(C)C)ccc2O[C@H]1CN(C)S(=O)(=O)c1cccs1 | / | / | / | / | -0.2 | / | / | /
CNS(=O)(=O)c1cccc(C(=O)OCC(=O)c2cc(C)n(CC3CCCO3)c2C)c1 (stereo not given) | -96.0 | -63.6 | 51.1 | 2.4 | -5.6 | 67.7* | -3.2 | -9.9
COc1ccc(CSc2nc3nc(C)cc(C)n3n2)cc1F | -25.4 | -38.2 | 7.6 | -1.5 | 3.0 | / | / | /
O=C(C1CCN(CCCc2ccccc2)CC1)N(CCc1ccccc1)Cc1ccccc1 | -4.0 | 3.4 | 56.0* | 1.2 | -9.7 | 15.2 | 23.9 | -42.9
C[C@@H]1CN([C@@H](C)CO)C(=O)c2cc(C#C[C@@H](C)O)cnc2O[C@@H]1CN(C)Cc1ccccn1 | / | / | / | / | -2.4 | / | / | /
O=C(c1ccc(F)cc1)N1CCN(C2CCCCC2)CC1 | -7.4 | 1.2 | 57.7* | 0.1 | -3.2 | 24.2 | 16.4 | -16.8
O=S(=O)(c1ccc(Cl)cc1)N1CCN(c2ncnc3sccc23)CC1 | -29.8 | 12.2 | 50.4 | -4.6 | -31.9 | 46.5* | 21.1 | 35.0*
Cc1ccc(OCC(=O)NNC(=O)C2CCN(c3ncnc4sc(C)c(C)c34)CC2)cc1 | 7.1 | 6.1 | -5.9 | -0.6 | 2.1 | / | / | /
O=C(NCc1ccccc1Cl)c1ccc(Cn2cc(C(F)(F)F)ccc2=O)cc1 | 3.6 | 12.4 | 2.4 | 0.2 | / | / | / | /
Cc1ccc(C)c(-c2cc(C(=O)N/N=C/c3cccnc3)c3ccccc3n2)c1 | 12.6 | 13.9 | 52.2 | -4.3 | -1.7 | 18.9 | 7.4 | -39.9
COCCn1c(SCC(=O)Nc2cc(C)on2)nc2c(c1=O)SCC2 | -15.1 | 7.7 | 51.7 | 3.1 | 2.3 | 20.4 | -4.1 | -10.7
C[C@H](CO)N1C[C@H](C)[C@H](CN(C)S(=O)(=O)c2ccc(Cl)cc2)OCCCC[C@H](C)Oc2ccc(NS(=O)(=O)c3ccc(Cl)cc3)cc2C1=O | / | / | / | / | 4.2 | / | / | /
COc1cccc(C=NNC(=O)C(C)SC(C)C(=O)NN=Cc2cccc(OC)c2)c1 (stereo not given) | / | / | 52.1 | -3.8 | / | 6.0 | -13.6 | -10.5
c1ccc(-c2cn(-c3ccccc3)c3[n+]2CCS3)cc1 | -26.3 | 18.2 | 64.7* | -4.8 | -12.3 | 64.3* | 26.5* | 13.1
SMILES | 697 NFkB inh | Jurkat NFkB inh | Gli-Sufu antag | SMARCA2 act | esBAF inh | Gli-Sufu confirm | SufuKO cytotox | Wnt3a counter
CCOC(=O)c1c(C)[nH]c(C)c1S(=O)(=O)N(C)CC(=O)NCc1cccc(C)c1 | -4.8 | 8.8 | 51.5 | -2.4 | 3.2 | 4.8 | -3.8 | -23.3
O=C(C[C@@H]1CC[C@@H]2[C@H](COC[C@@H](O)CN2S(=O)(=O)c2ccc(Cl)cc2)O1)NCCN1CCCC1 | / | / | / | / | -0.4 | / | / | /
Cc1noc(C)c1S(=O)(=O)Nc1ccc2c(c1)CC(=O)N([C@@H](C)CO)C[C@@H](C)[C@H](CN(C)C(=O)Nc1ccc(F)cc1)O2 | / | / | / | / | -1.8 | / | / | /
NC(=O)c1ccc(N2CCN(c3ccccc3F)CC2)c([N+](=O)[O-])c1 | 3.8 | 5.9 | 57.0* | -4.9 | / | 20.8 | 13.3 | -6.9
O=C(NCCc1cccc(Cl)c1)c1ccc(OC2CCN(Cc3ccccn3)CC2)cc1 | -93.0 | 20.1 | 52.3 | -5.9 | -26.8 | 49.9* | 15.1 | 9.5
COc1cccc(C(=O)C2CCCN(C(=O)c3ccc(C#CC(C)(C)O)cc3)C2)c1 (stereo not given) | -24.7 | -17.5 | 59.5* | -2.7 | / | 17.6 | 14.0 | -45.0
COc1ccc(/C=C(/NC(=O)c2ccccc2)C(=O)N/N=C/c2ccc3c(c2)OCO3)cc1OC | / | / | 83.8* | 0.6 | 5.6 | 18.4 | -0.4 | -7.0
CCc1ccc(CN(C)C(=O)c2cc(COc3cccc4cnccc34)on2)cc1 | -13.1 | 42.9 | 64.8* | -6.2 | -13.3 | 61.7* | 25.1* | -1.7
O=C(N/N=C/c1cc(Cl)ccc1O)C(=O)Nc1ccccc1OC(F)(F)C(F)F | / | / | 55.0* | -4.3 | / | 64.3* | 46.4* | 64.3*
CC1CCC(NC(=O)c2cccc(S(=O)(=O)N3CCN(c4ccccc4)CC3)c2)CC1 (stereo not given) | -1.9 | 13.3 | 50.1 | -1.2 | -2.7 | 46.9* | 24.9 | -30.1
O=C(C(=Cc1ccccc1)CN1CCCCC1)c1ccccc1 | / | / | 60.3* | -5.2 | / | 77.5* | 12.7 | 68.9*
CC1CN(C(=O)CCc2cc(C(C)(C)C)c(O)c(C(C)(C)C)c2)CC(C)O1 (stereo not given) | 5.6 | 6.9 | 66.1* | -0.8 | -11.7 | 86.3* | 30.7* | 28.6*
CCCC(=O)Nc1ccc2c(c1)C(=O)N(C)C[C@H](OC)[C@H](C)CN(Cc1ccc(-c3ccccn3)cc1)[C@@H](C)CO2 | / | / | / | / | 3.4 | / | / | /
Cc1ccc(C(=O)N/N=C\C=C\c2ccc(Br)cc2)cn1 | -11.3 | -8.9 | 50.8 | -0.9 | -4.1 | 26.7 | 5.4 | -4.4
C[C@H]1CN([C@@H](C)CO)C(=O)c2cccc(NC(=O)Nc3ccc4c(c3)OCO4)c2O[C@H]1CN(C)Cc1ccc(Oc2ccccc2)cc1 | / | / | / | / | 1.8 | / | / | /
CN1CCN(S(=O)(=O)c2ccc(Sc3nnnn3-c3ccccc3)c([N+](=O)[O-])c2)CC1 | 14.8 | 16.4 | -1.7 | 1.0 | / | / | / | /
